Growth data for 14 compounds are collected here from PubChem BioAssay (NCI).

Test systems include HCT-15 colon; HT29 colon; SNB-75 CNS; SNB-19 CNS; U251 CNS; PC-3 prostate; SK-MEL-5 melanoma; UACC-62 melanoma; SK-MEL-28 melanoma; LOX IMVI melanoma.
What all share (assay): NCI-60 one-dose screen, 48 h (100 = growth as untreated, 0 = no growth, -100 = all killed)
What all share (settings): 10 µM unless noted

Structures are written as SMILES. This is part of a sample that, as a whole, favours compounds with a hit. Of some 83,000 tested, about 20% had one in any assay.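 Assay: single dose, 48 h. Readout: percent growth (0 = no net growth; negative = cell death). Active: <10.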 Unmarked numbers belong to inactive results. Calls of active or inactive are those of the source.

For the compound `O=C(Cc1ccc([N+](=O)[O-])cc1)Oc1ccccc1`, the growth was 104% in the assay on HCT-15 colon; 104% in the assay on HT29 colon; 102% with SNB-75 CNS; 103% with SNB-19 CNS; 107% in the assay with U251 CNS; 93.1% in the assay on PC-3 prostate. The growth with SK-MEL-5 melanoma was 105%; in the assay on UACC-62 melanoma, 101%; with SK-MEL-28 melanoma it was 112%.
Consider `C=C(C)[C@@H]1CC[C@]2(C(=O)O)CC[C@]3(C)[C@H](CC[C@@H]4[C@@]5(C)C[C@@H](CC#Cc6ccc(C(C)=O)s6)[C@H](O)C(C)(C)[C@@H]5CC[C@]43C)[C@@H]12`, for which the growth with HCT-15 colon is 33.4%; with HT29 colon, 34.5%; in the assay on SNB-75 CNS, 71.1%; in the assay on SNB-19 CNS it was 75.7%; with U251 CNS it was 32.3%; with PC-3 prostate, 26%. Besides, the growth in the assay on SK-MEL-5 melanoma was 43.3%; in the assay on UACC-62 melanoma it was 52.3%; with SK-MEL-28 melanoma, 76.5%.
Take `COc1ccc(/C=C/c2nc(NCCCN(C)C)c3ccccc3n2)cc1`: the growth is 86.6% in the assay with HCT-15 colon; 11.5% in the assay on HT29 colon; 42.8% in the assay with SNB-75 CNS; 100% in the assay on SNB-19 CNS; -48.4% (active) in the assay on U251 CNS; 32.3% with SK-MEL-5 melanoma. Also, the growth is 104% in the assay with UACC-62 melanoma, -67.1% (active) in the assay on LOX IMVI melanoma and 77.5% in the assay on SK-MEL-28 melanoma.
Regarding `CCN(CC)c1ccc2c(cc1=O)[C@@H](NC(C)=O)CCc1cc(OC)c(OC)c(OC)c1-2`, the growth was 30% in the assay with HCT-15 colon; -26.4% (active) in the assay with HT29 colon; 22.1% with SNB-75 CNS; 40.8% in the assay on SNB-19 CNS; 31.7% in the assay on PC-3 prostate; 7.17% (active) with SK-MEL-5 melanoma. Besides, the growth in the assay with UACC-62 melanoma is 19.4%; with LOX IMVI melanoma, 25.1%; with SK-MEL-28 melanoma it was 62.3%.
Regarding `COc1cccc(-c2cc(-c3cccs3)c(C#N)c(=O)[nH]2)c1`, the growth in the assay with HCT-15 colon was 97.8%; in the assay with HT29 colon, 116%; in the assay on SNB-75 CNS, 98.4%; with SNB-19 CNS, 99.9%; with PC-3 prostate, 103%; with SK-MEL-5 melanoma, 107%. In addition, the growth in the assay with UACC-62 melanoma is 96.3%; in the assay with LOX IMVI melanoma, 99.5%; with SK-MEL-28 melanoma, 115%.
Take `CNC(=O)OC1C(O[C@H]2C[C@H]3[C@@H]4CC=C5C[C@@H](O)CC[C@]5(C)[C@H]4CC[C@]3(C)[C@H]2[C@H](C)C(=O)CCC(C)C)OCC(O)C1OC1OCC(O)C(O)C1OC(=O)c1ccc(OC)cc1` (stereo partly specified): the growth was 0.802% (active) in the assay on HCT-15 colon; 14.7% in the assay on HT29 colon; 18.4% with SNB-75 CNS; 23.2% in the assay with SNB-19 CNS; -21.8% (active) in the assay with PC-3 prostate; -27.9% (active) in the assay on SK-MEL-5 melanoma. For the same compound, the growth in the assay with UACC-62 melanoma is -27.6% (active); in the assay with LOX IMVI melanoma it was -31.3% (active); in the assay with SK-MEL-28 melanoma it was -53.3% (active).
Regarding `CC(C)(C)c1nn(-c2ccccc2)c2c1C(=O)CSC(c1ccccc1Cl)N2` (stereo unspecified), the growth with HCT-15 colon was 25.1%; in the assay with HT29 colon it was 18.5%; in the assay on SNB-75 CNS, -1.74% (active); in the assay on SNB-19 CNS it was 39.8%; in the assay on U251 CNS it was 33.2%; with PC-3 prostate, 15.5%. Moreover, the growth was 11.6% in the assay with SK-MEL-5 melanoma, 38.7% with UACC-62 melanoma and 47.3% in the assay on SK-MEL-28 melanoma.
With `Cc1cc(-c2ccc(N=Nc3c(S(=O)(=O)O)cc4cc(S(=O)(=O)O)cc(O)c4c3O)c(C)c2)ccc1N=Nc1c(S(=O)(=O)O)cc2cc(S(=O)(=O)O)cc(O)c2c1O`, the growth in the assay on HCT-15 colon is 109%; in the assay with HT29 colon, 103%; in the assay with SNB-75 CNS it was 82.4%; with SNB-19 CNS it was 106%; in the assay with U251 CNS, 101%; in the assay with PC-3 prostate, 93.6%. The growth was 101% in the assay on SK-MEL-5 melanoma, 114% with UACC-62 melanoma and 110% in the assay on SK-MEL-28 melanoma.
`CC(C)CCSc1nc(-c2ccc(F)cc2)c(C#N)c(N2CCN(C)CC2)n1`: the growth in the assay on HCT-15 colon is 83.6%; in the assay on HT29 colon it was 82.2%; with SNB-75 CNS, 73%; with SNB-19 CNS it was 91.7%; in the assay on U251 CNS it was 77.6%; in the assay with PC-3 prostate, 65%. For the same compound, the growth in the assay with SK-MEL-5 melanoma was 90.4%; with UACC-62 melanoma, 87.2%; with SK-MEL-28 melanoma, 96.5%.
For `COc1ccc(-c2nc3c(c(-c4ccc(Cl)cc4)nn3-c3ccccc3)c(-c3ccc(O)cc3)c2C#N)cc1`, the growth in the assay on HCT-15 colon was 29.7%; with HT29 colon, 23%; with SNB-75 CNS it was 35.1%; in the assay with SNB-19 CNS, 62.1%; with U251 CNS it was 33.7%; with PC-3 prostate, 23.9%. For the same compound, the growth is 42.9% in the assay with SK-MEL-5 melanoma, 56.9% with UACC-62 melanoma and 59.2% in the assay with SK-MEL-28 melanoma.
Regarding `CCN(CC)c1ccc(/C=N/N=C(N)N)cc1`, the growth in the assay on HCT-15 colon was 41.2%; in the assay with HT29 colon, 9.78% (active); with SNB-75 CNS, 40.2%; in the assay with SNB-19 CNS, 73.6%; in the assay with U251 CNS, 46.9%; with PC-3 prostate, 30.7%. In addition, the results for the growth in the assay on SK-MEL-5 melanoma, in the assay with UACC-62 melanoma and with SK-MEL-28 melanoma were 40.2%, 48.4% and 61.7%, respectively.
Regarding `CC(C)=CC[C@@H]1CC2(CC=C(C)C)C(=O)C(OC3(C(=O)c4ccccc4)C(=O)C4(CC=C(C)C)C[C@@H](CC=C(C)C)C(C)(C)C(CC=C(C)C)(C4=O)C3=O)(C(=O)c3ccccc3)C(=O)C(CC=C(C)C)(C2=O)C1(C)C` (stereo partly specified), the growth is 5.15% (active) in the assay with HCT-15 colon; -16.1% (active) with HT29 colon; 37.6% with SNB-75 CNS; 11.6% with SNB-19 CNS; -17.3% (active) in the assay on PC-3 prostate; -77.5% (active) in the assay on SK-MEL-5 melanoma. The growth in the assay with UACC-62 melanoma was -71.3% (active); in the assay on LOX IMVI melanoma, 1.63% (active); in the assay on SK-MEL-28 melanoma, 14.9%.
On to `O=S(=O)(Cc1ccc(Cl)cc1Cl)c1ccc(Cl)cc1`, for which the growth is 31.8% in the assay with HCT-15 colon; 9.72% (active) in the assay with HT29 colon; 18.8% with SNB-75 CNS; 44% with SNB-19 CNS; 25.8% in the assay with U251 CNS; 31.1% in the assay with PC-3 prostate. The growth in the assay on SK-MEL-5 melanoma is 39.8%; in the assay with UACC-62 melanoma, 44.6%; in the assay with SK-MEL-28 melanoma, 65.9%.
As for `COc1cccc(/C(C)=N/NC(=O)CSc2nc3ccccc3c(=O)n2CCc2ccc(S(N)(=O)=O)cc2)c1`, the growth is 69.7% in the assay on HCT-15 colon; 2.6% (active) in the assay with HT29 colon; 42.1% in the assay with SNB-75 CNS; 24.7% in the assay with SNB-19 CNS; 7.25% (active) with PC-3 prostate; 1.45% (active) in the assay with SK-MEL-5 melanoma. Moreover, the growth with UACC-62 melanoma was 25.1%; with LOX IMVI melanoma, 26%; in the assay with SK-MEL-28 melanoma, 67.5%.
